Assay results as given in PubChem BioAssay (Tox21).
Results filed as inconclusive are left out. A call without a number means that no potency is given here. Active and inactive are the calls of the source. Unless noted, calls come from the whole dose curve; as a rule, active = well fitted curve in the direction sought with a large enough effect in the repeat runs; inconclusive = weak or mixed curves; inactive = no such curve, though single readings can be large; an effect the other way counts as inactive or inconclusive. Positions of bridges follow the written chain, without caps; N, C: chain ends. Non-standard residues stand in square brackets, D forms with d. Residues, ends and D or L forms follow the SMILES beside them. Orn = NCCC[C@H](N)C(=O)O; Mpa = O=C(O)CCS

Legend:
[1] = qHTS assay for small molecule agonists of the p53 signaling pathway (AID 651631; calls by dose curve; note: nearly all actives have a fitted effect of over 15% in size)
Procedure, shortened: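 HCT-116 p53RE-bla reporter line, 16 h compound treatment at 37 °C, then fluorescence after 2 h with B/G FRET substrate.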

[2] = qHTS assay for small molecules that induce genotoxicity in human embryonic kidney cells expressing luciferase-tagged ATAD5 (AID 651632); note: nearly all actives have a fitted effect of over 15% in size
Procedure, shortened: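 Test compounds were delivered by pin tool onto HEK293T reporter cells (2,000/well) expressing ATAD5 fused to luciferase. After 16 hr at 37C, 5% CO2, Amplite was added for 30 min at room temperature and luminescence was measured.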

[3] = qHTS assay for small molecule agonists of the p53 signaling pathway - cell viability (AID 651633; calls by dose curve;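 note: p53RE-bla HCT reporter cells with a stable beta-lactamase p53 reporter; nearly all actives have a fitted effect of over 30% in size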)
Procedure, shortened: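 p53RE-bla cells, seeded at 4,000 per well and rested 5 h at 37 C/5% CO2, received compounds in DMSO for 16 h at 37 C. CellTiter-Glo was then added, and luminescence was read after 30 min at room temperature to gauge cytotoxicity.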

[4] = qHTS assay for small molecules that induce genotoxicity in human embryonic kidney cells expressing luciferase-tagged ATAD5 - cell viability (AID 651634; calls by dose curve; note: nearly all actives have a fitted effect of over 25% in size)
Procedure, shortened: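 Quantitative high-throughput format. HEK293T cells expressing ATAD5 fused to luciferase were plated at 2,000 cells/well and treated 15.5 hr with compound versus DMSO. Viability was determined by fluorescent live-cell protease substrate, 30 min at 37C.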

[5] = qHTS assay for small molecule disruptors of the mitochondrial membrane potential - cell viability (AID 720634; calls by dose curve;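 note: human HepG2 liver cancer cells; nearly all actives have a fitted effect of over 20% in size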)
Procedure, shortened: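 Same-well counter-screen: following the MMP dye addition, CellTiter-Glo was added to 1 hr compound-treated HepG2 cells and luminescence read after 30 min at room temperature.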

[6] = qHTS assay for small molecule disruptors of the mitochondrial membrane potential (AID 720635); note: potency is the fitted concentration of half-maximal effect
Procedure, shortened: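 HepG2 cells (2,000/well) attached overnight at 37C, then took compound for 1 hr at 37C, 5% CO2. Mito-MPS dye was added for 30 min; fluorescence was read at 490/535 nm (monomers) and 540/590 nm (aggregates).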

[7] = qHTS assay to test for compound auto fluorescence at 590 nm (red) in HepG2 cells (AID 720674)
Procedure, shortened: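 Intrinsic compound fluorescence in the red window (Ex/Em 540/590 nm) is measured in attached HepG2 cells exposed for 1 hr, DMSO vehicle as baseline, benchmarked to Rose Bengal sodium.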

[8] = qHTS assay to test for compound auto fluorescence at 535 nm (green) in HepG2 cells (AID 720675)
[9] = qHTS assay to test for compound auto fluorescence at 460 nm (blue) in HEK293 cells (AID 720678)
Procedure, shortened: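 Blue read-out at excitation 405 nm and emission 460 nm follows overnight compound exposure of HEK293 cells at 37C in 5% CO2. Activity is given as auto fluorescence equivalency to triamterene.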

[10] = qHTS assay to test for compound auto fluorescence at 590 nm (red) in HEK293 cells (AID 720679)
Procedure, shortened: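 Red channel, Ex/Em 540/590nm; signal expressed as equivalency to Rose Bengal sodium. HEK293, 2,000 cells/well, 10% dialyzed FBS; 23 nL compound pinned after 4-5 hr attachment; overnight 37C/5% CO2 before reading.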

[11] = qHTS assay to test for compound auto fluorescence at 535 nm (green) in HEK293 cells (AID 720680)
[12] = qHTS assay to test for compound auto fluorescence at 460 nm (blue) in HEK293 cell free culture (AID 720681)
Procedure, shortened: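 Test compounds were pinned into cell-free culture medium (DMEM with 10% FBS) and fluorescence was read directly at Ex/Em 405/460 nm. Signals were expressed as fluorescence equivalents of triamterene, with DMSO vehicle as control.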

[13] = qHTS assay to test for compound auto fluorescence at 535 nm (green) in HEK293 cell free culture (AID 720682)
Procedure, shortened: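 Steps: dispense DMEM/10% FBS into empty wells; pin in compound or DMSO; measure fluorescence at 485/535 nm. Values are fluorescein equivalents.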

[14] = qHTS assay to test for compound auto fluorescence at 590 nm (red) in HEK293 cell free culture (AID 720683)
Procedure, shortened: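 Tox21 10K library compounds were pinned into cell-free DMEM with 10% FBS and fluorescence was read at excitation 540 nm. Activity is expressed as Rose Bengal sodium equivalency.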

[15] = qHTS assay to test for compound auto fluorescence at 590 nm (red) in HepG2 cell free culture (AID 720684)
Procedure, shortened: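 Ex 540 / Em 590 nm read of compound in cell-free MEM (10% FBS). Rose Bengal sodium reference.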

[16] = qHTS assay to test for compound auto fluorescence at 460 nm (blue) in HepG2 cell free culture (AID 720685)
Procedure, shortened: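 Cell-free plates of MEM plus 10% FBS received 23 nL compound or DMSO vehicle; blue-channel (405/460 nm) intensity scored against triamterene as reference fluorophore.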

[17] = qHTS assay to test for compound auto fluorescence at 535 nm (green) in HepG2 cell free culture (AID 720686)
[18] = qHTS assay to test for compound auto fluorescence at 460 nm (blue) in HepG2 cells (AID 720687)
Procedure, shortened: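 Cells (2,000/well in MEM with 10% FBS) attached overnight at 37 C, then were exposed to compound or DMSO for 1 hr at 37 C, 5% CO2. Fluorescence read at Ex/Em 405/460 nm, expressed as triamterene-equivalent signal.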

[19] = molecular target: Glucocorticoid receptor (Homo sapiens) (UniProt P04150); experiment: qHTS assay to identify small molecule agonists of the glucocorticoid receptor (GR) signaling pathway (AID 720691; active = well fitted activation curve with a large enough effect in the signal ratio in the repeat runs, not every such curve was filed as active; the % refers to the signal ratio); conditions: GR-bla HeLa, beta-lactamase reporter ratio, 18 h; activation: at 62.4 µM (top of the series)
Sequence of Glucocorticoid receptor (Homo sapiens) (P04150 whole entry, looked up): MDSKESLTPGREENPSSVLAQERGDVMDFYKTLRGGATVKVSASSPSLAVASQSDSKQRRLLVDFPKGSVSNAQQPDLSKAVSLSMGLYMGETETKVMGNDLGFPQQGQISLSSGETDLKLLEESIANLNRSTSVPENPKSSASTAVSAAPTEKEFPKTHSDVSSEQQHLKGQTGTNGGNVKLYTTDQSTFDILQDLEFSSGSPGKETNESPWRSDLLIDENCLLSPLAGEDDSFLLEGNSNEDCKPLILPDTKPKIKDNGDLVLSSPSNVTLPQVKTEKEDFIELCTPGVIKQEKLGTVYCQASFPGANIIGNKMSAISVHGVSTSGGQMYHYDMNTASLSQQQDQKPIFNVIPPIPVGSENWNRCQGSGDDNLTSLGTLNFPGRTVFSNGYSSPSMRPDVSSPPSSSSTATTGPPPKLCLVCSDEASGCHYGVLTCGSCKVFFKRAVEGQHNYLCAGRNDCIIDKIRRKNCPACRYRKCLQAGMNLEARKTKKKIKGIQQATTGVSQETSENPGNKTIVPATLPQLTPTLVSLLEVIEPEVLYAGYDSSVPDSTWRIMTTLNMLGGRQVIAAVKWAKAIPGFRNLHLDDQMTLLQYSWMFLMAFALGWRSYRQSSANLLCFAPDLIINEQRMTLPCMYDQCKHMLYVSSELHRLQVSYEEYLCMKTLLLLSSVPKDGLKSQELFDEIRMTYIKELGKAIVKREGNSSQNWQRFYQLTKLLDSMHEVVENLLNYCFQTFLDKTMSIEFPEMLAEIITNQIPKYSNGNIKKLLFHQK
Procedure, shortened: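 A HeLa cervical cancer line expressing GR and a glucocorticoid response element-driven beta-lactamase gene is treated with compounds for 18 h; LiveBLAzer B/G FRET substrate is then applied and fluorescence read.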

[20] = molecular target: Glucocorticoid receptor (Homo sapiens) (UniProt P04150); experiment: qHTS assay to identify small molecule antagonists of the glucocorticoid receptor (GR) signaling pathway (AID 720692; active = well fitted inhibition curve with a large enough effect in the signal ratio in the repeat runs, not every such curve was filed as active; the % refers to the signal ratio)
Procedure, shortened: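 GRE-bla HeLa line, dex-stimulated (5 nM final). Compound exposure 18 h, 37 C. Beta-lactamase FRET read after 2 h RT substrate.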

SMILES	Potency [1]	Potency [2]	Potency [3]	Potency [4]	Potency [5]	Potency [6]	Potency [7]	Potency [8]	Potency [9]	Potency [10]	Potency [11]	Potency [12]	Potency [13]	Potency [14]	Potency [15]	outcome [16]	Potency [17]	outcome [18]	Potency [19]	Potency [20]
CCOc1ccc(C[C@H]2NC(=O)CCSSC[C@@H](C(=O)N3CCC[C@H]3C(=O)N[C@@H](CCCN)C(=O)NCC(N)=O)NC(=O)[C@H](CC(N)=O)NC(=O)[C@H]([C@@H](C)O)NC(=O)[C@H]([C@@H](C)CC)NC2=O)cc1 ([Mpa][dY](Et)ITNCP[Orn]G-NH2; disulfide 1-6)	inactive	inactive	inactive	inactive	inactive	inactive	inactive	inactive	inactive	inactive	inactive	inactive	inactive	inactive	inactive	inactive	inactive	inactive	inactive	inactive
CC(C)(C)CC(=O)OCC(=O)[C@@]12OC(C)(C)O[C@@H]1C[C@H]1[C@@H]3CCC4=CC(=O)C=C[C@]4(C)[C@@]3(F)[C@@H](O)C[C@@]12C	inactive	inactive	inactive	inactive	inactive	13.3 µM (active)	inactive	inactive	inactive	inactive	inactive	inactive	inactive	inactive	inactive	inactive	inactive	inactive	–	–
O=C(c1cc2ccccc2o1)N1CCN(Cc2ccccc2)CC1	inactive	inactive	inactive	inactive	inactive	inactive	inactive	inactive	inactive	inactive	inactive	inactive	inactive	inactive	inactive	inactive	inactive	inactive	inactive	–
O.O=C([O-])CC([S-])C(=O)[O-].[Au+].[Na+].[Na+] (centres undefined)	inactive	inactive	inactive	inactive	inactive	inactive	inactive	inactive	inactive	inactive	inactive	inactive	inactive	inactive	inactive	inactive	inactive	inactive	inactive	inactive
CS(=O)(=O)NC(=O)CCC/C=C\C[C@H]1C(=O)C[C@@H](O)[C@@H]1/C=C/[C@H](O)COc1ccccc1	inactive	inactive	inactive	inactive	inactive	inactive	inactive	inactive	inactive	inactive	inactive	inactive	inactive	inactive	inactive	inactive	inactive	inactive	inactive	–
CCCCCCCCCCCCCCCC(=O)OC[C@@H](NC(=O)C(Cl)Cl)[C@H](O)c1ccc([N+](=O)[O-])cc1	inactive	inactive	inactive	inactive	inactive	33.5 µM (active)	inactive	inactive	inactive	inactive	inactive	inactive	inactive	inactive	inactive	inactive	inactive	inactive	–	–
